“And” between values parts separate entries of the source, which are not always exact repeats. Identical values can stand only once. The source made the active and inactive calls.

Assay [1] is described as follows: small molecules captured by biotinylated probe aFSTL3 – biochemical, small-molecule microarray, fluorescence 635/667, stem cell growth factor project, primary screen (AID 1064).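 Also: measures binding of the biotinylated anti-FSTL3 antibody to printed compounds.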 The settings on record: higher = more signal.
The nature of assay [2]: binders from COS7 lysate, DM2A8 probe, primary screen, torsin A project, cell lysate, small-molecule microarray, fluorescence 635/667 (AID 1065). The following applies: higher = more signal, COS7 lysate expressing mutant human TOR1A.
Assay [3] in a line: small molecules captured by biotinylated probe aFGF2 – biochemical, small-molecule microarray, fluorescence 635/667, stem cell growth factor project, primary screen (AID 1067).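 Also: measures binding of biotinylated aFGF2 protein to printed compounds on slides; z-score merges feature fluorescence and signal-to-noise across triplicate slides.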 The following applies: higher = more signal.
Assay [4] in a line: small molecules captured by biotinylated probe aFGF10 – biochemical, small-molecule microarray, fluorescence 635/667, stem cell growth factor project, primary screen (AID 1071).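 Also: score merges 667 nm spot intensity and signal to noise from triplicate slides.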 The settings on record: higher = more signal.
In assay [5] the target is Neurogenic locus notch homolog protein 2 (Homo sapiens) (UniProt Q04721). In words: small molecules binding Notch2 protein – biochemical, small-molecule microarray, 635 nm fluorescence, stem cell growth factors, primary screen (AID 1073). The following applies: higher = more signal.
In assay [6] the target is Pro-neuregulin-1, membrane-bound isoform (Homo sapiens) (UniProt Q02297). In words: small molecules binding neuregulin-1 protein – biochemical, small-molecule microarray, fluorescence 635/667, psychiatric disease protein project, primary screen (AID 1075).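 Also: score combines 667 nm spot fluorescence with signal to noise.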 The settings on record: NRG1 binding, 635 nm fluorescence, higher = more signal.
Assay [7] concerns Neuregulin-1 EGF-like domain. In words: small molecules binding NRG1 EGF domain – biochemical, small-molecule microarray, 635 nm fluorescence, primary screen (AID 1081).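 Also: binding of the protein to compounds printed on small-molecule microarray slides.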 The following applies: higher = more signal.
A short description of assay [8]: FRG1 expression reporter modulators in myotubes – cell-based, C2C12 myotubes, firefly/Renilla luciferase, luminescence, FRG1 inhibition for FSHD, primary screen (AID 1084). The following applies: FRG1 promoter luciferase, higher = more signal, called active from +8 up or from −8 down.
Assay [9] is described as follows: small molecules captured by biotinylated probe aFST – biochemical, small-molecule microarray, fluorescence 635/667, stem cell growth factor project, primary screen (AID 1086).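 Also: score merges 667 nm fluorescence with signal-to-noise of each printed compound spot.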 The settings on record: higher = more signal.
The nature of assay [10]: binders of probe aHhip on microarray, primary screen, stem cell growth factor project, biochemical, small-molecule microarray, fluorescence 635/667 (AID 1087).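 Also: score merges spot fluorescence at 667nm with spot signal to noise ratio.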 The following applies: higher = more signal.
Assay [11] deals with PRMT1 (protein arginine N-methyltransferase 1). In words: small molecules binding arginine methyltransferase PRMT1 – biochemical, small-molecule microarray, 635 nm fluorescence, primary screen (AID 1088).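 Also: binding of Prmt1 protein to compounds spotted on small-molecule microarray slides.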 The following applies: higher = more signal.
Assay [12] in a line: growth effects on S. cerevisiae YJM789 – YJM789 clinical isolate, OD600, 24 h, basal, primary screen (AID 1089).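 Also: growth of clinical yeast isolate S. cerevisiae YJM 789 seeded 1000 cells per well; test concentration not given here.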 The following applies: higher = more signal, called active from +8 up or from −8 down.
Assay [13] is described as follows: S. pombe growth modifiers, basal conditions – strain 972, OD600, 24 h, no modulator, primary screen (AID 1090).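 Also: basal condition with compound alone and no growth modifier present; test concentration not given here.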 The settings on record: S. pombe 972 growth, higher = more signal, called active from +8 up or from −8 down.
Assay [14] is described as follows: budding yeast growth modifiers under rapamycin – strain BY4716, OD600, 96 h, primary screen (AID 1091). Also: test concentration not given here. The settings on record: S. cerevisiae BY4716 + rapamycin, higher = more signal, called active from +8 up or from −8 down.
Assay [15] addresses Torsin-1A-interacting protein 2 (Homo sapiens) (UniProt Q8NFQ8). In words: small molecules binding lysate-expressed LULL1 – cell lysate, human LULL1 lysate, 635/667 nm fluorescence, primary screen (AID 1092).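 Also: probe is lysate of COS7 cells overexpressing human LULL1; score merges per-feature 667 nm fluorescence with signal-to-noise.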 The following applies: small-molecule microarray, hLULL1 lysate binding, 635 nm fluorescence; higher = more signal.
Assay [16] is described as follows: optical density change of DRC41 E. coli – strain DRC41, OD650, 24 h, E. coli filamentation project, primary screen (AID 1093).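 Also: MC1000 strain lacking acrAB efflux and sulA so SOS filamentation is blocked; test concentration not given here.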 The settings on record: E. coli DRC41 growth, higher = more signal, called active from +8 up or from −8 down.
A short description of assay [17]: probe aLefty2 binding to arrayed compounds – biochemical, biotinylated probe, 635/667 nm fluorescence, primary screen (AID 1094).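 Also: score merges spot fluorescence near 667 nm with spot signal-to-noise ratio.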 The following applies: small-molecule microarray, higher = more signal.
Assay [18] relates to Noggin (protein binding on small-molecule microarray). The experiment in a line: small molecules binding Noggin protein – biochemical, 635/667 nm fluorescence, primary screen (AID 1095).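 Also: score merges 667 nm feature fluorescence with signal to noise over triplicate slides.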 The settings on record: 635 nm fluorescence, higher = more signal.
Assay [19] addresses Neurogenic locus notch homolog protein 3 (Homo sapiens) (UniProt Q9UM47). The experiment in a line: small molecules binding NOTCH3 protein – biochemical, 635/667 nm fluorescence, primary screen (AID 1096). The following applies: small-molecule microarray, 635 nm fluorescence, higher = more signal.
Assay [20] in a line: probe aEGFR binding to arrayed compounds – biochemical, biotinylated probe, 635/667 nm fluorescence, primary screen (AID 1097).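 Also: probe is a biotinylated anti-EGFR antibody binding compounds printed on slides; score combines fluorescence near 667 nm and signal to noise of each spot.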 The following applies: small-molecule microarray, higher = more signal.

Neurogenic locus notch homolog protein 3 (Homo sapiens), sequence (Q9UM47 whole entry, looked up): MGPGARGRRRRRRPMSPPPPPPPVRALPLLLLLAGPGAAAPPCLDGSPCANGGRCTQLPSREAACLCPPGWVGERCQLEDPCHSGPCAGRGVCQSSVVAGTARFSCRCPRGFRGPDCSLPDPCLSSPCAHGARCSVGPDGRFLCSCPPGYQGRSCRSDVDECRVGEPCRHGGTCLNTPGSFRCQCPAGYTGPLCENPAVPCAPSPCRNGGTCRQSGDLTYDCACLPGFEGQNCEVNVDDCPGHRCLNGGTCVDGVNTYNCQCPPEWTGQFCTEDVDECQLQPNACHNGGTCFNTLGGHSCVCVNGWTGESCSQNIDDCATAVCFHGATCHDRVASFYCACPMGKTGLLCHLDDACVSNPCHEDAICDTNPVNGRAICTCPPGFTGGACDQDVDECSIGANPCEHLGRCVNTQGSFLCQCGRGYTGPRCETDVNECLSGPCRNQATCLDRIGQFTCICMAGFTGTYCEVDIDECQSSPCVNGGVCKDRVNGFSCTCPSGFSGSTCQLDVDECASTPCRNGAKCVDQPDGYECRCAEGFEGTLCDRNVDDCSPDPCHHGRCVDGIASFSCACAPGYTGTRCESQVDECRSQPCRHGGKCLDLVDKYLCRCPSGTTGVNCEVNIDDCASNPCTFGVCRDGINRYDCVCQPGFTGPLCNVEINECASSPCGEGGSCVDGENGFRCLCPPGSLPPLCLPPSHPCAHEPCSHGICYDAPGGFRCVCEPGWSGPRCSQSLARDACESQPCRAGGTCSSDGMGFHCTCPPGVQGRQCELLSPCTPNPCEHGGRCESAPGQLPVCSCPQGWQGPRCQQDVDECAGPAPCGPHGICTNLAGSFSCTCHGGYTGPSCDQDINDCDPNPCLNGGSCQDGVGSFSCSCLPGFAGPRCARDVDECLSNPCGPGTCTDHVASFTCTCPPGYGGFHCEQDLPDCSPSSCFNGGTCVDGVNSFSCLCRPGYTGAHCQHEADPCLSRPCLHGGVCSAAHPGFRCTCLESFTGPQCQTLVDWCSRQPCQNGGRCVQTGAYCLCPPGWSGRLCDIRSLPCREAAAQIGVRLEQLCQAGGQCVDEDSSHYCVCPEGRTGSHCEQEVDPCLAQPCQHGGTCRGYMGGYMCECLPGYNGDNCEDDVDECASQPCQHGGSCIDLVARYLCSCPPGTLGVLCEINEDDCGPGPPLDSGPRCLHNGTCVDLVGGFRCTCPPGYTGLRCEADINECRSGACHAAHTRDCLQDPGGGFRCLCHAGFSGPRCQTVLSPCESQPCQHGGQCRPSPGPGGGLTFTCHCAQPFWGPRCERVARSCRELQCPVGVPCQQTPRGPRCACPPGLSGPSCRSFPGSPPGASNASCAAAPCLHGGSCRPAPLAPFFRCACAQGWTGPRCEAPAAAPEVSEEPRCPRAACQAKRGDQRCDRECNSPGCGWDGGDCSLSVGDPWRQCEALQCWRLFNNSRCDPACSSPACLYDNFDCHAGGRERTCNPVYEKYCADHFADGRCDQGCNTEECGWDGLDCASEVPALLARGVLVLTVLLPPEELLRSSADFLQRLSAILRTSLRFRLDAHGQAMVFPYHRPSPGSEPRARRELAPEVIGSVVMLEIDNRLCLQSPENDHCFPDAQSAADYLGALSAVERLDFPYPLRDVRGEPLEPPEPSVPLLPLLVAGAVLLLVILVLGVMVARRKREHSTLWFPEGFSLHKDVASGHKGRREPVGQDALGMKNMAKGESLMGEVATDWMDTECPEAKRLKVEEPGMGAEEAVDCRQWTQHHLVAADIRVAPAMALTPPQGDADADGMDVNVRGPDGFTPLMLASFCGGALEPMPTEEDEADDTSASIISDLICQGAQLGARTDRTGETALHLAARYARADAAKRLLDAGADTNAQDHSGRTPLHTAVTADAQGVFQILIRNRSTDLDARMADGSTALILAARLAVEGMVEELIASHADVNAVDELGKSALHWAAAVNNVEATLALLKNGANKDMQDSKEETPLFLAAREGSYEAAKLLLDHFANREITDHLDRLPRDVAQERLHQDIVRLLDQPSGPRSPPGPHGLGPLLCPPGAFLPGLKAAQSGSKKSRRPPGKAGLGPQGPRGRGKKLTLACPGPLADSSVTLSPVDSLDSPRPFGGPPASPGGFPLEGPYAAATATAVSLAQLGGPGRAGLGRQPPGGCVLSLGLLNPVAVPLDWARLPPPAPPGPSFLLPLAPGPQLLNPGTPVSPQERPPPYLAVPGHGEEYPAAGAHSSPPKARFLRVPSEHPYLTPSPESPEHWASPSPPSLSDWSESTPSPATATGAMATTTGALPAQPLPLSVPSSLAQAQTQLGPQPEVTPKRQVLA
Pro-neuregulin-1, membrane-bound isoform (Homo sapiens), sequence (Q02297 whole entry, looked up, the tested form may be a part, canonical isoform): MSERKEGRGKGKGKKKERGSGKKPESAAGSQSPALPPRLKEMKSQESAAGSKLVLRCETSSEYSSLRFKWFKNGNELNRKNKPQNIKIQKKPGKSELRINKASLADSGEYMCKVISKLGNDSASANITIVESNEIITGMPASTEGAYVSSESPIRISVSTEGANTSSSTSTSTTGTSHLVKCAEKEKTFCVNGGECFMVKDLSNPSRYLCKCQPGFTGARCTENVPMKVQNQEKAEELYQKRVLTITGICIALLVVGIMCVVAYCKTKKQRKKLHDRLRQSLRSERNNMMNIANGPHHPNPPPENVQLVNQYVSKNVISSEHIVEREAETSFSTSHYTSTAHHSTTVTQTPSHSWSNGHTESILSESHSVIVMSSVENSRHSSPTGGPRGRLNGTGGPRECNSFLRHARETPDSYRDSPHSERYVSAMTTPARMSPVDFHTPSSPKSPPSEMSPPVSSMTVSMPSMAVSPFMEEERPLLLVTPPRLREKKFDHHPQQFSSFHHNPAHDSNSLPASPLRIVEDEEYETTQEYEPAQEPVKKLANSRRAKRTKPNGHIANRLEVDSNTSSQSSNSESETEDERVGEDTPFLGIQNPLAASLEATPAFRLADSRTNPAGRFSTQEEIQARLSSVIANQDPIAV
Torsin-1A-interacting protein 2 (Homo sapiens), sequence (Q8NFQ8 whole entry, looked up): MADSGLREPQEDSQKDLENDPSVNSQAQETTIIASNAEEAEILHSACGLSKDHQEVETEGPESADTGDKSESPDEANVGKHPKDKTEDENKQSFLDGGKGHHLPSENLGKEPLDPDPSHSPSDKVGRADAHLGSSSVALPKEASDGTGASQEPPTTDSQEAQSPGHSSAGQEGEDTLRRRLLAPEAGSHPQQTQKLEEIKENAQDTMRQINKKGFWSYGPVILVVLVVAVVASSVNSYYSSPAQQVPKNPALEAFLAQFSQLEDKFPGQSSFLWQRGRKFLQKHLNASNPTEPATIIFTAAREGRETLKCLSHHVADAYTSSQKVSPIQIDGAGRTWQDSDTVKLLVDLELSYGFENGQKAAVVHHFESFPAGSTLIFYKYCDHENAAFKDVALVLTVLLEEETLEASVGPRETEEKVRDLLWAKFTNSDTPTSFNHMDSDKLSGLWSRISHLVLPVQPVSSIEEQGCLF

In the case of `C=CCN(C(=O)C1N(CCCCCCO)C(=O)C2C(C(=O)O)C3C=CC21O3)c1ccc(OC)cc1` (stereo not given), the composite z-score in assay [1] is 0.859 and 1.23; in assay [2], -0.585 and -0.754; in assay [3], -0.241 and -0.18; in [4], -2.33 and -1.4; in assay [5] it was -2.07 and -1.8; in [6], 1.12 and -1.47. Moreover, the composite z-score was 0.786 and -1.16 in [7]; -0.718 and -0.496 in assay [9]; -0.126 and 0.0623 in assay [10]; -0.176 and -1.86 in assay [11]; 3.53 and 3.04 in assay [15]; 0.259 and 0.337 in assay [17]. The composite z-score in assay [18] is -2.89 and -3.12; in assay [19], -0.602 and -1.35; in [20], -0.267 and -0.241. The z-score in assay [8] was 0.608 (inactive) and 0.789 (inactive); in assay [12], -0.943 (inactive) and -0.7 (inactive); in assay [13], -2.12 (inactive) and -1.62 (inactive); in assay [14] it was -1.2 (inactive) and -0.708 (inactive); in [16], 2.3 (inactive) and 1.01 (inactive).
Consider `CCCCN1CC=CC23O[C@@H]4C=CCCOC(=O)C4[C@H]2C(=O)N(C(C)CO)[C@@H]3C1=O` (stereo not given in full), for which the composite z-score was 0.385 and 0.252 in [1]; -0.371 and 0.204 in [2]; -0.0753 and -0.135 in [3]; -0.228 and 0.292 in assay [4]; -0.921 and -0.936 in [5]; 1.1 and 0.324 in assay [6]. Further, the composite z-score in [7] was 0.839 and 1.04; in [9], -0.337 and 0.104; in assay [10], -0.137 and 0.251; in [11], 0.275 and -0.575; in assay [15] it was 3.12 and -0.0307; in assay [17], -0.179 and -0.0421. The composite z-score in assay [18] was -0.72 and -0.244; in [19], -0.391 and -0.4; in [20] it was -0.221 and 0.0329. Also, the z-score in assay [8] is 0.489 (inactive) and -0.469 (inactive); in [12] it was -0.601 (inactive) and 1.38 (inactive); in [13], -0.158 (inactive) and 1.52 (inactive); in assay [14] it was -0.164 (inactive) and 0.868 (inactive); in [16], -0.164 (inactive) and 0.287 (inactive).
On to `C=CCN(C(=O)C1N(c2c(Cl)cccc2CO)C(=O)C2C(C(=O)O)C3C=CC21O3)c1ccc(OC)cc1` (stereo not given), for which the composite z-score in [1] is 0.778 and 0.859; in [2], -1.57 and -1.33; in assay [3] it was -0.119 and -0.252; in assay [4], -0.653 and -1.76; in [5], -1.09 and -1.92; in [6] it was -0.515 and -0.497. Further, the composite z-score in assay [7] is 0.507 and -0.579; in [9], -0.826 and -0.934; in assay [10], -0.283 and -0.517; in assay [11], -0.406 and -0.949; in assay [15], -0.51 and -1.41; in [17], -0.652 and -0.252. In addition, the composite z-score is -1.05 and -1.85 in assay [18]; -0.306 and -0.737 in assay [19]; -0.327 and -0.236 in [20]. The z-score in assay [8] was 1.48 (inactive) and -1.39 (inactive); in assay [12], 0.188 (inactive) and -1.76 (inactive); in assay [13], 0.0331 (inactive) and -1.23 (inactive); in [14] it was -0.362 (inactive) and -0.691 (inactive); in assay [16], 1.82 (inactive) and 2.06 (inactive).
Turning to `CCOC(=O)CCN1C(=O)[C@H]2[C@H]3[C@H](O)[C@H](O)CC(=NNC(=O)OCC)[C@@H]3CC[C@H]2C1=O`, the composite z-score in [1] was -0.144; in assay [2], 0.303; in assay [3], -0.0459; in assay [4], 0.348; in [5], 0.708; in assay [6], -0.388. In addition, the composite z-score is -0.0801 in assay [7]; 0.62 in assay [9]; -0.0994 in assay [10]; 0.763 in assay [11]; 0.45 in assay [15]; 0.0634 in assay [17]. The composite z-score in assay [18] was found to be 0.531; in [19], 0.316; in [20] it was 0.095. In addition, the z-score in [8] was 0.142 (inactive); in assay [12], -0.373 (inactive); in assay [13] it was -0.769 (inactive); in assay [14] it was -0.491 (inactive); in assay [16] it was 0.441 (inactive).

(Values after PubChem BioAssay.)
